Potency data for 40 molecules are collected here from PubChem BioAssay (Tox21).

Where “and” joins values, the source holds several entries; their conditions need not be identical. Equal values may be shown once. Records with an inconclusive call do not appear. A call without a number means that no potency is given here. Calls of active or inactive are those of the source. Calls follow the shape of the dose curve; as a rule, active = well fitted cell-killing curve with a large enough effect in the repeat runs; inconclusive = weak or mixed curves, or effect the other way; inactive = no such curve, though single readings can be large or run the other way.
Potency is read from the fitted curve at half-maximal effect.

The nature of this experiment: qHTS assay to identify small molecule antagonists of the progesterone receptor (PR) signaling pathway - cell viability counter screen (AID 1346798). Also: nearly all actives have a fitted effect of over 50% in size. The following applies: PR-UAS-bla HEK293T viability, CellTiter-Glo luminescence, 16 h; series mostly up to 92.4 µM. The source says: National Center for Advancing Translational Sciences [NCATS]
NIH Chemical Genomics Center [NCGC]
U.S. Environmental Protection Agency [EPA]
National Institutes of Environmental Health Sciences [NIEHS]
National Toxicology Program [NTP]
U.S. Food and Drug Administration [FDA]
Progesterone receptor (PR), a nuclear hormone receptor, plays an important role in development, metabolic homeostasis and reproduction. It is activated by the steroid hormone progesterone. Endocrine disrupting chemicals (EDCs) and their interactions with steroid hormone receptors like PR causes disruption of normal endocrine function. To identify the compounds that inhibit PR signaling, a PR-UAS-bla GripTite cell line i.e. PR-UAS-bla HEK293T (Invitrogen, Carlsbad, CA, USA) containing a beta-lactamase reporter gene under the control of an UAS response element was used to screen Tox21 10K compound library. The cytotoxicity of the Tox21 compound library against the PR-bla cell line was tested in parallel by measuring the cell viability using CellTiter-Glo assay in the same wells.
Tox21 Assay Protocol Summary:
PR-UAS-bla HEK293T cells were dispensed at 3,000 cells/4 uL of assay medium containing 2% charcoal stripped FBS per well into black wall/clear-bottom 1536-well plates using a Multidrop Combi (ThermoFisher Scientific, Waltham, MA) dispenser. After the assay plates were incubated at a 37C and 5% CO2 for 4 hr, 23 nL of compounds dissolved in DMSO, positive controls or DMSO only was transferred to the assay plate by a Pintool station (Kalypsys, San Diego, CA), followed by addition of 1 uL of R5020 in assay medium using a Flying Reagent Dispenser (FRD, Aurora Discovery, San Diego, CA). The plates were incubated at 37C and 5% CO2 for 16 hr. Then 1 uL of LiveBLAzer B/G FRET substrate was added using a Flying Reagent Dispenser, the plates were incubated at room temperature for 2 hours, and fluorescence intensity was measured by an Envision plate reader (PerkinElmer, Shelton, CT). For cell viability readout that measures cytotoxicity, 4 uL/well of CellTiter-Glo reagent was added into the assay plates using a FRD. After 30 min incubation at room temperature, the luminescence intensity in the plates was measured using a ViewLux (PerkinElmer) plate reader.
On to `CCOS(=O)(=O)OCC`, for which the Potency entry was “inactive”.
The value for `CCC/C=N/O` was “inactive”; that for `N#CC(c1ccccc1)c1ccccc1` was “inactive”; that for `C[N+](C)(C)CC(=O)[O-]` was “inactive”.
For `Nc1ccc2ccccc2c1` the value was “inactive”; for `Cc1ccc(N=CN(C)C=Nc2ccc(C)cc2C)c(C)c1`, “inactive”.
As for `CC1=C(C(=O)Nc2ccccc2)SCCO1`, the Potency entry was “inactive”.
The value for `CCOP(=S)(OCC)SCn1c(=O)oc2cc(Cl)ccc21` was “inactive”; that for `ClC(Cl)(Cl)c1ccccc1` was “inactive”.
For `O=C(O)c1nn(Cc2ccc(Cl)cc2Cl)c2ccccc12` the value was “inactive”.
For `CC1CC(=O)O1` (stereo not given) the value was “inactive”; for `[CH3][Sn]([Cl])([Cl])[Cl]`, “inactive”; for `CCCCOCCOC(C)=O`, “inactive”.
Turning to `CN(C)c1nc(=O)n(C2CCCCC2)c(=O)n1C`, the Potency result was “inactive”.
In the case of `C=CC(Cl)CCl` (stereo not given), the Potency result was “inactive”.
For `OC(c1ccc(Cl)cc1)(c1cncnc1)c1ccccc1Cl` (stereo not given) the value was “inactive”; for `S=c1[nH]c2ccccc2[nH]1`, 24.4 µM (active); for `c1ccc(C2CO2)cc1` (stereo not given), “inactive”.
The value for `CNC(=O)CSP(=S)(OC)OC` was “inactive”.
Take `c1ccc2c(c1)Nc1ccccc1S2`: the Potency result was “inactive”.
Turning to `CCNc1nc(Cl)nc(NC(C)(C)C#N)n1`, the Potency entry is “inactive”.
For `COc1ccc(O)c(C(C)(C)C)c1` the value was “inactive”; for `CC(C)(O)C#N`, “inactive”; for `N#CCCCCC#N`, “inactive”.
For `O=P(OCCCl)(OCCCl)OCCCl` the value was “inactive”.
Regarding `CCCCCCCCCC(CC)c1ccc(S(=O)(=O)O)cc1` (stereo not given), the Potency was 30.9 µM (active) and 29.8 µM (active) and 27.3 µM (active).
For `[Cl-].[Cl-].[Cl-].[Fe+3]` the value was “inactive”.
For `Cc1cccc(N=Nc2ccc(N(C)C)cc2)c1` the value was “inactive”; for `CC1(C)C(C(=O)OC(C#N)c2cccc(Oc3ccccc3)c2)C1(C)C` (stereo not given), “inactive”; for `CCC1(c2ccc(N)cc2)CCC(=O)NC1=O` (stereo not given), “inactive”.
Consider `Clc1ccccc1-c1nnc(-c2ccccc2Cl)nn1`, for which the Potency result is “inactive”.
As to `NC(=O)CN1CCCC1=O`, the Potency entry is “inactive”.
For `CCCCC(C#N)(Cn1cncn1)c1ccc(Cl)cc1` (stereo not given) the value was “inactive”; for `CCN(CC)C(=O)C(C)Oc1cccc2ccccc12` (stereo not given), “inactive”; for `CCC(=O)Nc1ccc(Cl)c(Cl)c1`, “inactive”.
The value for `CC(C)(C#N)N=NC(C)(C)C#N` was “inactive”; that for `Cn1c(-c2ccccc2)cc(-c2ccccc2)[n+]1C` was “inactive”; that for `O=C(O)CF` was “inactive”.
For `CC[n+]1c(-c2ccccc2)c2cc(N)ccc2c2ccc(N)cc21` the value was 5.31 µM (active).
`OCCOCCO`: the Potency result was “inactive”.
